13 compounds from PubChem BioAssay can be followed below.

Activity calls are given as the source filed them.

Experiment [1] is described as follows: small molecules captured by biotinylated probe aFSTL3 – biochemical, small-molecule microarray, fluorescence 635/667, stem cell growth factor project, primary screen (AID 1064).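 Note: measures binding of the biotinylated anti-FSTL3 antibody to printed compounds.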 The settings on record: higher = more signal.
Experiment [2] in a line: binders from COS7 lysate, DM2A8 probe, primary screen, torsin A project, cell lysate, small-molecule microarray, fluorescence 635/667 (AID 1065). Conditions: higher = more signal, COS7 lysate expressing mutant human TOR1A.
A short description of experiment [3]: small molecules captured by biotinylated probe aFGF2 – biochemical, small-molecule microarray, fluorescence 635/667, stem cell growth factor project, primary screen (AID 1067).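 Note: measures binding of biotinylated aFGF2 protein to printed compounds on slides; z-score merges feature fluorescence and signal-to-noise across triplicate slides.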 The settings on record: higher = more signal.
Experiment [4] can be described thus: small molecules captured by biotinylated probe aFGF10 – biochemical, small-molecule microarray, fluorescence 635/667, stem cell growth factor project, primary screen (AID 1071).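 Note: score merges 667 nm spot intensity and signal to noise from triplicate slides.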 The settings on record: higher = more signal.
Experiment [5] has as its target Neurogenic locus notch homolog protein 2 (Homo sapiens) (UniProt Q04721). Description: small molecules binding Notch2 protein – biochemical, small-molecule microarray, 635 nm fluorescence, stem cell growth factors, primary screen (AID 1073). Conditions: higher = more signal.
Experiment [6] deals with Pro-neuregulin-1, membrane-bound isoform (Homo sapiens) (UniProt Q02297). Description: small molecules binding neuregulin-1 protein – biochemical, small-molecule microarray, fluorescence 635/667, psychiatric disease protein project, primary screen (AID 1075).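 Note: score combines 667 nm spot fluorescence with signal to noise.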 The settings on record: NRG1 binding, 635 nm fluorescence, higher = more signal.
Chain of Pro-neuregulin-1, membrane-bound isoform (Homo sapiens) (Q02297 whole entry, looked up, the tested form may be a part, canonical isoform): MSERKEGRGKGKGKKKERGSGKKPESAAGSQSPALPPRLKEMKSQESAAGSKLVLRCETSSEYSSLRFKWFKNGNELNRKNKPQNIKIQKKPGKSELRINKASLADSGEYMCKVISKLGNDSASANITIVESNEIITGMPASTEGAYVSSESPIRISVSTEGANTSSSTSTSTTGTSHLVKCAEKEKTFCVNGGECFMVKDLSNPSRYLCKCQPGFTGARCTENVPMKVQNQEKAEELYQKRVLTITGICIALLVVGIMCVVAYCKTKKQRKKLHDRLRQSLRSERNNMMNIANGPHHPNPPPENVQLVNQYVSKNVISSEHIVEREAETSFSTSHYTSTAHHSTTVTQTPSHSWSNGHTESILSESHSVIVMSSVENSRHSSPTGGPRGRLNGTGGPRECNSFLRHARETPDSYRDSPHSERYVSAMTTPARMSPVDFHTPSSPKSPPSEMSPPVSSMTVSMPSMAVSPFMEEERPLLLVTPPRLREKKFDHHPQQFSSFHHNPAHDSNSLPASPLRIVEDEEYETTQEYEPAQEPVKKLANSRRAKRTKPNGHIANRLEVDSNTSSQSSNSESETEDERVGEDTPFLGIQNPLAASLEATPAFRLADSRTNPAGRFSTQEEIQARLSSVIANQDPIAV
The subject of experiment [7] is Neuregulin-1 EGF-like domain. Nature of the experiment: small molecules binding NRG1 EGF domain – biochemical, small-molecule microarray, 635 nm fluorescence, primary screen (AID 1081).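 Note: binding of the protein to compounds printed on small-molecule microarray slides.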 Conditions: higher = more signal.
Experiment [8] is described as follows: FRG1 expression reporter modulators in myotubes – cell-based, C2C12 myotubes, firefly/Renilla luciferase, luminescence, FRG1 inhibition for FSHD, primary screen (AID 1084). Conditions: FRG1 promoter luciferase, higher = more signal, called active from +8 up or from −8 down.
Experiment [9] in a line: small molecules captured by biotinylated probe aFST – biochemical, small-molecule microarray, fluorescence 635/667, stem cell growth factor project, primary screen (AID 1086).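 Note: score merges 667 nm fluorescence with signal-to-noise of each printed compound spot.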 Conditions: higher = more signal.
Experiment [10] is described as follows: binders of probe aHhip on microarray, primary screen, stem cell growth factor project, biochemical, small-molecule microarray, fluorescence 635/667 (AID 1087).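 Note: score merges spot fluorescence at 667nm with spot signal to noise ratio.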 The settings on record: higher = more signal.

Chain of Neurogenic locus notch homolog protein 2 (Homo sapiens) (Q04721 whole entry, looked up, canonical isoform): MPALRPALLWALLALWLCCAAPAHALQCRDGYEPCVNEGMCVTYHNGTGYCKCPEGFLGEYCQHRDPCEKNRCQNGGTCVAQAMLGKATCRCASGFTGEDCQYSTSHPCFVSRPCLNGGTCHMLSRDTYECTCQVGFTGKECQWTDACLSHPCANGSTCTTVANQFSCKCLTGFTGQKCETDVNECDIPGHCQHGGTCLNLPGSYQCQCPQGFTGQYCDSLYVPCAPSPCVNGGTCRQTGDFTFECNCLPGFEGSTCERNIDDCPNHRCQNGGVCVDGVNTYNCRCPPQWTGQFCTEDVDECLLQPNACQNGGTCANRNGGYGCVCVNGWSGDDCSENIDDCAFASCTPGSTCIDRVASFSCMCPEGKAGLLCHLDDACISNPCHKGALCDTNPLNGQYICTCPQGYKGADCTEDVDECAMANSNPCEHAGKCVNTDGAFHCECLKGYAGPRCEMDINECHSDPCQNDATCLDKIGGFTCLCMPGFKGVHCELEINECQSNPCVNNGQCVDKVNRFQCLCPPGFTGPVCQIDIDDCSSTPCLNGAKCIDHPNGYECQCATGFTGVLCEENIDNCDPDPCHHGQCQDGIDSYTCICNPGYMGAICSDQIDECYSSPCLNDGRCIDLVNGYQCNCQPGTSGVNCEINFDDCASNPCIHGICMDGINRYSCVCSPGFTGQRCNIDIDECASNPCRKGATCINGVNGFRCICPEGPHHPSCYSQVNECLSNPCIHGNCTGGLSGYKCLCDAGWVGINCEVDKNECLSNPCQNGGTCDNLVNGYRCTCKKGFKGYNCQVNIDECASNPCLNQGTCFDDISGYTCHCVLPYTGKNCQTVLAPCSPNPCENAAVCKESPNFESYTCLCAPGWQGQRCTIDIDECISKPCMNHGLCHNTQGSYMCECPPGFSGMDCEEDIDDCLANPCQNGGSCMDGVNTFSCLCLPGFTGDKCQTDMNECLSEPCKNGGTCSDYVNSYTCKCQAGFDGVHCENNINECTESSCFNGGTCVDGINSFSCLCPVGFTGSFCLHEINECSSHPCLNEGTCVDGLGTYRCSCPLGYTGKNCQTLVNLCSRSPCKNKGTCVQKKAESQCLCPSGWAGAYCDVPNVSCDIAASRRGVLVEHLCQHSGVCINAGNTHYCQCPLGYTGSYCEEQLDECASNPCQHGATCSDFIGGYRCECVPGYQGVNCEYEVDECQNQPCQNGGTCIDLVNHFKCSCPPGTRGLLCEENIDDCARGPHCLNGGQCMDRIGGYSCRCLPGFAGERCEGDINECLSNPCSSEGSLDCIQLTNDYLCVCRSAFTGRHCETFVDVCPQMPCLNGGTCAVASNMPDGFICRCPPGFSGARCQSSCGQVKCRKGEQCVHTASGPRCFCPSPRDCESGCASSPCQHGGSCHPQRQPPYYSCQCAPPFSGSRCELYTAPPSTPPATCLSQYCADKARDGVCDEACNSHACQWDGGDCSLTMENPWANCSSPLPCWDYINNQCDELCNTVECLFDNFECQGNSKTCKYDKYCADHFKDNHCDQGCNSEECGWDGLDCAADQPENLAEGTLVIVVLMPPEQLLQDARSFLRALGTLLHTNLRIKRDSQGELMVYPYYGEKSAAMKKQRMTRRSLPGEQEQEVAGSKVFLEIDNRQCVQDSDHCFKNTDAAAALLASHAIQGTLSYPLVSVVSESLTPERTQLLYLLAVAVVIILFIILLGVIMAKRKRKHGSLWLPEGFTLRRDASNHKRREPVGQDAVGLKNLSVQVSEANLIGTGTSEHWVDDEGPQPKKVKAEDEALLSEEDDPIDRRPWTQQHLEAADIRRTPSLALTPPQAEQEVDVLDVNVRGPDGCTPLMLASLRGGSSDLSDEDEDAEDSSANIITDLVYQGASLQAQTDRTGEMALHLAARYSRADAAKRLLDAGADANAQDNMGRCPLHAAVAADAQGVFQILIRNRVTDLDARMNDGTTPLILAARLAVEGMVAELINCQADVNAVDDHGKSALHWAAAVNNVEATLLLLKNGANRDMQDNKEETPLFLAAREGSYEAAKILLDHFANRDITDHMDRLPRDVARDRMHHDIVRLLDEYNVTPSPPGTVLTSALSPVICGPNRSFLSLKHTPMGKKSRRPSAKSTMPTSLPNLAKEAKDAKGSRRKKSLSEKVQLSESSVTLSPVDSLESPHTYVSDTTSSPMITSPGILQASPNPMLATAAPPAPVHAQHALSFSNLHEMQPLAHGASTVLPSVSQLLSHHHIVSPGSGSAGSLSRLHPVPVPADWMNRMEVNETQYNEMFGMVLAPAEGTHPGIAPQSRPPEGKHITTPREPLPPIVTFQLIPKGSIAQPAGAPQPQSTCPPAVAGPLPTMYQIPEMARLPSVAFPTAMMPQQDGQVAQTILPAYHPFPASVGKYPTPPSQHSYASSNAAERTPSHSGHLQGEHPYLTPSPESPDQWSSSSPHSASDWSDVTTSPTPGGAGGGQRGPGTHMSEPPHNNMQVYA

Regarding `CCCc1cc2c(n1Cc1ccc(OC)cc1)C(C)C1CN(C(=O)c3ccccc3)C(C)(C(=O)OC)C21` (stereo not given), the composite z-score in experiment [1] turned out to be 1.24; in experiment [2] it was 0.575; in [3] it was 0.354; in [4], 0.345; in experiment [5] it was 1.59; in [6] it was 1.81. The composite z-score was 1.2 in [7], 1.14 in experiment [9] and -0.127 in experiment [10]. Further, the z-score in [8] was -0.0832 (inactive).

Take `C=C[C@@H](O)[C@H]1CC(c2ccccc2)=NO1`: the composite z-score in experiment [1] was -0.0317; in [2] it was -0.1; in experiment [3] it was -0.0692; in experiment [4] it was -0.105; in experiment [5], -0.138; in experiment [6], -0.37. Also, the composite z-score in experiment [7] is -0.262; in experiment [9], 0.266; in [10], 0.172. For the same compound, the z-score in [8] was 1.6 (inactive).

Consider `Cc1ccccc1C(O)C1C=CC2C(=O)N(C)C(=O)C2N1Nc1ccc([N+](=O)[O-])cc1[N+](=O)[O-]` (stereo not given), for which the composite z-score in [1] was -0.0166; in experiment [2], 0.14; in experiment [3], 0.084; in experiment [4], 0.922; in experiment [5], 1.65; in experiment [6], 1.65. Moreover, the composite z-score in [7] was 1.27; in experiment [9], 1.59; in [10], -0.0645. In addition, the z-score in experiment [8] is 0.248 (inactive).

Turning to `C[C@]12C(=O)N(CCCO)[C@@H]3C(=O)N(c4ccc(Cl)cc4)CC=CC31O[C@@H]1/C=C\CCCOC(=O)C12` (stereo not given in full), the composite z-score was -0.157 in experiment [1]; -0.549 in experiment [2]; -0.0895 in experiment [3]; -0.512 in experiment [4]; -1.37 in experiment [5]; -0.0724 in experiment [6]. The composite z-score in experiment [7] is 1.13; in [9] it was -0.67; in experiment [10], -0.363. For the same compound, the z-score in experiment [8] is 1.43 (inactive).

Regarding `CC(C)C[C@@H]1NC(=O)[C@@H]2C[C@H](C(=O)NCc3ccc(F)cc3)[C@H](c3ccc(O)cc3)N2C1=O`, the composite z-score was 0.454 in [1]; 0.0392 in experiment [2]; -0.017 in [3]; 0.0187 in experiment [4]; 0.245 in [5]; 0.346 in experiment [6]. Further, the composite z-score in [7] is 1.16; in experiment [9], -0.512; in [10], -0.201. Moreover, the z-score in [8] is -0.331 (inactive).

On to `COCC(=C=CC[C@@H](O)c1ccccc1OCCO)C[C@@H](O)c1ccccn1`, for which the composite z-score in [1] is -0.304; in experiment [2], 0.663; in experiment [3], -0.0775; in [4] it was 0.159; in [5], 0.12; in experiment [6], 1.21. For the same compound, the composite z-score in [7] was 1.2; in experiment [9], -0.0376; in [10], 0.0156. Also, the z-score in experiment [8] is -0.0964 (inactive).

Turning to `Cc1cc(C)c(C(O)C2C=CC3C(=O)N(c4ccccc4)C(=O)C3N2Nc2ccc([N+](=O)[O-])cc2)c(C)c1` (stereo not given), the composite z-score in experiment [1] came to 0.0096; in experiment [2], 0.129; in experiment [3], 0.0748; in experiment [4], 0.453; in experiment [5], 1.68; in experiment [6] it was 1.9. For the same compound, the results for the composite z-score in experiment [7], in experiment [9] and in experiment [10] were 1.36, 1.51 and -0.223, respectively. Further, the z-score in experiment [8] was -0.625 (inactive).

For `O=C1O[C@H](c2ccccc2)[C@H](c2ccccc2)N2[C@H]1[C@@H](C(=O)N1CCCCCCC1)[C@]1(C(=O)Nc3ccccc31)[C@H]2c1ccc(O)cc1`, the composite z-score was 4.2 in experiment [1]; 2.71 in experiment [2]; 1.1 in [3]; 1.61 in experiment [4]; 1.83 in experiment [5]; 2.55 in experiment [6]. The composite z-score in experiment [7] was 1.37; in [9] it was 3.92; in experiment [10], 4.73. Besides, the z-score in [8] is 0.168 (inactive).

`O=C1C[C@@](C(=O)NCc2ccccc2)(c2ccc([N+](=O)[O-])cc2)[C@@H](c2ccc(CO)cc2I)N1C1CCCCC1`: the composite z-score in experiment [1] amounted to 1.95; in [2], 0.379; in [3] it was 0.347; in [4] it was 0.352; in experiment [5] it was 1.08; in experiment [6] it was 0.819. In addition, the values for the composite z-score in experiment [7], in [9] and in experiment [10] were 1.29, 1.3 and 0.368, respectively. The z-score in experiment [8] was -0.524 (inactive).

For `C[N+](C)(C)CCCCNC(=O)[C@H]1C[C@H]2C(=O)NCC(=O)N2[C@H]1c1ccc(O)cc1`, the composite z-score was -0.392 in [1]; 1.83 in experiment [2]; -0.0466 in experiment [3]; 1.12 in experiment [4]; 0.943 in experiment [5]; 0.584 in [6]. In addition, the composite z-score in experiment [7] was 1.38; in [9] it was 0.383; in experiment [10], -0.156. In addition, the z-score in [8] was 0.0635 (inactive).

`CCOc1cc(C(O)C2C=CC3C(=O)NC(=O)C3N2Nc2ccccn2)ccc1O` (stereo not given): the composite z-score in experiment [1] is -0.373; in experiment [2], 0.123; in [3] it was -0.0094; in experiment [4], 0.458; in experiment [5], 0.257; in experiment [6], 0.18. In addition, the results for the composite z-score in [7], in experiment [9] and in experiment [10] were 0.117, 0.0771 and -0.132, respectively. Moreover, in [8], the z-score was -0.027 (inactive).

With `CCC[C@@H]1C[C@@]1(CCC)[C@@H](NC(=O)c1cccs1)c1ccc(Cl)cc1`, the composite z-score in [1] is 1.38; in experiment [2] it was -0.553; in [3], -0.0861; in experiment [4] it was -0.092; in experiment [5], -1.6; in experiment [6] it was 0.161. Besides, the composite z-score in [7] was -0.405; in experiment [9], -0.711; in experiment [10], -0.254. The z-score in experiment [8] is -2.04 (inactive).

Regarding `COC(=O)[C@@]1(Cc2ccc(OC)cc2)[C@H]2c3cc(C(=O)N(C)C)n(Cc4cc(F)c(F)c(F)c4)c3C[C@H]2CN1C(=O)c1ccccc1`, the composite z-score was 0.831 in experiment [1]; -0.136 in [2]; 0.329 in [3]; 0.594 in [4]; 1.74 in experiment [5]; 1.81 in experiment [6]. Besides, the composite z-score in experiment [7] came out at 1.08; in [9], 1.24; in experiment [10] it was 0.987. In addition, in experiment [8], the z-score is 2.19 (inactive).
